# Experimental data published in PubChem BioAssay (NCATS).
# Inconclusive results are not listed. Active and inactive are the calls of the source. Calls come from the whole dose curve; as a rule, active = well fitted inhibition curve with a large enough effect; inconclusive = small, poorly fitted or top-dose-only effect; inactive = no such curve, though single readings can be large or run the other way.
# Assay: qHTS Screen of the MIPE 4.0 Collection Against Ewings Sarcoma (TC71) (AID 1259253); note: nearly all actives have a fitted effect of over 40% in size
# Conditions: TC71 Ewing sarcoma viability, CellTiter-Glo, 48 h; series mostly up to 45.8 µM
# Source text: There is a large unmet medical need for treatments for Ewing sarcoma, a pediatric sarcoma. We sought to identify compounds that inhibited Ewing sarcoma cells in vitro with the goal to then test promising drugs in two drug combinations in vitro to look for synergistic drug combinations. Promising combinations would then proceed to additional validation, including in vivo testing.
# Using the NCATS developed oncology compound library called the Mechanism of Interrogation Plate (MIPE), four Ewing sarcoma cell lines were evaluated (TC32, TC71, RDES, EW8). Compounds, in a 12-point titration series, were incubated with cells for 48 hours and the read out was cell viability (CellTiter-Glo from Promega). These initial experiments were used to select appropriate concentrations of each single agent for subsequent two-drug matrix combinations such that the concentrations in the matrices would span both activity and non-activity.
# Cells, in the log phase of growth, were seeded in 5 uL of RPMI plus 5% FBS, […] L-glutamine, 100 U/ml penicillin and 100 ug/ml streptomycin into 1536-well solid-bottom white tissue culture treated Greiner Bio One Plates (789173-F) using a MultiDrop Combi (Thermofisher Scientific) dispenser and a small sterile cassette. One column was media alone to be used as a :"no cells" control. The plates were then covered with sterilized stainless steel gasketed lids from Kalypsys. After allowing cells to attach for 4 hours, 23 nL of test compound or control (negative control DMSO and positive control 9.2 uM Bortezomib-final) were added from a 1536-well polypropylene compound source plate to each well using a 1536 head pin tool from Kalypsys. Cells were then incubated for 48 hours at 37C, 95% relative humidity and 5% CO2. After 48 hours, plates were removed from the incubator and 3 uL of CellTiter-Glo (Promega) was added using an Aurora Flying Reagent Dispenser Bioraptor. Plates were incubated at room temperature for 10 minutes prior to reading the luminescence on the Viewlux (PerkinElmer). The relative luciferase units are used to calculate the percent activity using the activity of DMSO in the cells and no cells columns for normalization of no inhibition and full inhibition respectively.
# Potency is the fitted concentration of half-maximal effect.
row,SMILES,Potency
1,COc1cc(F)c(F)c(Nc2ccc(I)cc2F)c1NS(=O)(=O)C1(C[C@H](O)CO)CC1,16.6 µM (active)
2,O=C(O)CCc1ccc(NCc2cccc(Oc3ccccc3)c2)cc1,inactive
3,COc1ccc(C2=N[C@H](c3ccc(Cl)cc3)[C@H](c3ccc(Cl)cc3)N2C(=O)N2CCNC(=O)C2)c(OC(C)C)c1,16.6 µM (active)
4,O=C1CCCC2=C1C(c1[nH]ncc1Cl)N=C(Nc1nc3ccccc3o1)N2 (stereo not given),10.5 µM (active)
5,COc1ccc(CC2=NN3C([C@@H](CCc4ccccc4)[C@@H](C)O)=NC(C)C3C(=O)N2)cc1OC (stereo not given in full),inactive
6,CC(c1cc2ccccc2s1)N(O)C(N)=O (stereo not given),inactive
7,COc1ccccc1[C@H](c1cccc2ccccc12)[C@@](C)(C#N)C(=O)N1CCC(c2cccc(C(F)(F)F)c2)CC1,10.5 µM (active)
8,O=C1CCC(N2C(=O)c3ccccc3C2=O)C(=O)N1 (stereo not given),inactive
9,N=c1nc(N2CCCCC2)cc(N)n1O,inactive
10,N[C@@H]1CONC1=O,inactive
11,Cc1c(CCOc2ccc(C(=O)O)cc2)c2cc(Cl)ccc2n1C(c1ccccc1)c1ccccc1,16.6 µM (active)
12,CCc1cc(Nc2nccc(-c3c(-c4ccc(OC)c(C(=O)Nc5c(F)cccc5F)c4)nc4ccccn34)n2)c(OC)cc1N1CCC(N2CCN(S(C)(=O)=O)CC2)CC1,18.7 µM (active)
13,NC(=O)c1ccc(I)c([N+](=O)[O-])c1,inactive
14,COCC(=O)NCC=Cc1ccc2ncnc(Nc3ccc(Oc4ccc(C)nc4)c(C)c3)c2c1,23.5 µM (active)
15,CN(C)C(=O)c1ccc(S(=O)(=O)c2ccc(NC(=O)[C@@](C)(O)C(F)(F)F)c(Cl)c2)cc1,18.7 µM (active)
16,COc1ccc(-c2ccc3c(N4CCOCC4)nc(N4C[C@@H](C)O[C@@H](C)C4)nc3n2)cc1CO,0.833 µM (active)
17,Nc1nc2c(ncn2COCCO)c(=O)[nH]1,inactive
18,CN1CCN(CCCN2c3ccccc3Sc3ccc(C(F)(F)F)cc32)CC1,10.5 µM (active)
19,Oc1ccc(C2CNCCc3c2cc(O)c(O)c3Cl)cc1 (stereo not given),inactive
20,CC(C[N+](C)(C)C)OC(N)=O (stereo not given),inactive

row,SMILES,Potency
1,Cc1cnc(Nc2ccc(OCCN3CCCC3)cc2)nc1Nc1cccc(S(=O)(=O)NC(C)(C)C)c1,inactive
2,O=C(C1CC1)N1CC[C@@H](Cn2c(-c3ccc(-c4ccc5occc5c4)cc3)nc3cnccc32)C1,16.6 µM (active)
3,Cc1cc(Nc2nc(N[C@@H](C)c3ncc(F)cn3)ncc2Cl)n[nH]1,10.5 µM (active)
4,Nc1ncnc2nc(-c3ccc(N4CCOCC4)nc3)cc(-c3cccc(Br)c3)c12,20.9 µM (active)
5,NC(=O)c1ccc(-c2nc(-c3ccc4c(c3)OCO4)c(-c3ccccn3)[nH]2)cc1,14.8 µM (active)
6,CC(C)(N)C(=O)N[C@H](COCc1ccccc1)C(=O)N1CCC2(CC1)CN(S(C)(=O)=O)c1ccccc12,29.6 µM (active)
7,CCCc1nn(C)c2c(=O)[nH]c(-c3cc(S(=O)(=O)N4CCN(C)CC4)ccc3OCC)nc12,13.2 µM (active)
8,Oc1cccc(-c2nc(N3CCOCC3)c3oc4ncccc4c3n2)c1,0.152 µM (active)
9,COc1cccc2cc(-c3nc(C4CCC(C(=O)O)CC4)n4ncnc(N)c34)[nH]c12 (stereo not given),0.662 µM (active)
10,C[C@]12CC[C@H](O)CC1=CC[C@@H]1[C@H]2CC[C@]2(C)C(c3cccnc3)=CC[C@H]12,inactive
11,O=C(c1cc(Cc2n[nH]c(=O)c3ccccc23)ccc1F)N1CCN(C(=O)C2CC2)CC1,10.5 µM (active)
12,c1ccc(-c2nn3c(c2-c2ccnc4cc(OCCN5CCOCC5)ccc24)CCC3)nc1,18.7 µM (active)
13,CCOC(=O)N1CCC(=C2c3ccc(Cl)cc3CCc3cccnc32)CC1,26.4 µM (active)
14,CS(=O)(=O)Oc1ccc2c(NC(N)=O)c(C(=O)c3ccc(Cl)cc3Cl)oc2c1,14.8 µM (active)
15,O=C(O)[C@@H](c1ccc(OCc2ccc3ccccc3n2)cc1)C1CCCC1,inactive
16,Cc1cccc(-c2[nH]c(C(C)(C)C)nc2-c2ccc3nccnc3c2)n1,26.4 µM (active)
17,C[C@]1(c2nc3c(C(N)=O)cccc3[nH]2)CCCN1,inactive
18,Cc1cc(SCc2sc(-c3ccc(C(F)(F)F)cc3)nc2C)ccc1OCC(=O)O,16.6 µM (active)
19,Cc1oncc1C(=O)Nc1ccc(C(F)(F)F)cc1,18.7 µM (active)
20,COc1cc2nccc(Oc3ccc(NC(=O)NC4CC4)c(Cl)c3)c2cc1C(N)=O,1.05 µM (active)
